Our source for the log2 fold change values is the supplement of paper PMC10849652.

About 8,800 targets were measured; listed, in parts, are those with a hit and a random draw of the rest. About 0.5% of all pairs of compound and target were hits.

Chain of UniProt Q9UI10 (Q9UI10 whole entry, looked up): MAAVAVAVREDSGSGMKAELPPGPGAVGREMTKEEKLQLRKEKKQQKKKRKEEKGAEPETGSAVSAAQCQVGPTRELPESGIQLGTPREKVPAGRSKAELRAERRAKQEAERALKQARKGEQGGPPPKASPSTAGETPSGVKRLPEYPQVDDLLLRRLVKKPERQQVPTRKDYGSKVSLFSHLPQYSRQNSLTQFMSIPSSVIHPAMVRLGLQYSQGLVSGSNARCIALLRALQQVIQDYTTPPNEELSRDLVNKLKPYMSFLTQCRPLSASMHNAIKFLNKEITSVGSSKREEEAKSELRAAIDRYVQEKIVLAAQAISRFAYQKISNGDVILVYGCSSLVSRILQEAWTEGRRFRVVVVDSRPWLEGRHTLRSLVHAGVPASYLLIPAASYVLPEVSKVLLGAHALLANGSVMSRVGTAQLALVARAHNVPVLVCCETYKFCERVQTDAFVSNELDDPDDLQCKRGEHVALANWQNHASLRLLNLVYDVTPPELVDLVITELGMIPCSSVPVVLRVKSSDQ
Chain of UniProt Q56P03 (Q56P03 whole entry, looked up): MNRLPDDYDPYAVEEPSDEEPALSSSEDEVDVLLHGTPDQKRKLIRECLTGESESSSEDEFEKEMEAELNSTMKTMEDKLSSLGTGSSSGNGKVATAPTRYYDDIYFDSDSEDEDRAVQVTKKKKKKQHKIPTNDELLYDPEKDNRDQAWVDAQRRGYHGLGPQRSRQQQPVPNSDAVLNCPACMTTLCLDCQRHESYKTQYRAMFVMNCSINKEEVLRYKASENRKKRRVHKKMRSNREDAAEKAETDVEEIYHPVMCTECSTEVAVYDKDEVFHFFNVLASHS
Chain of UniProt Q9H410 (Q9H410 whole entry, looked up): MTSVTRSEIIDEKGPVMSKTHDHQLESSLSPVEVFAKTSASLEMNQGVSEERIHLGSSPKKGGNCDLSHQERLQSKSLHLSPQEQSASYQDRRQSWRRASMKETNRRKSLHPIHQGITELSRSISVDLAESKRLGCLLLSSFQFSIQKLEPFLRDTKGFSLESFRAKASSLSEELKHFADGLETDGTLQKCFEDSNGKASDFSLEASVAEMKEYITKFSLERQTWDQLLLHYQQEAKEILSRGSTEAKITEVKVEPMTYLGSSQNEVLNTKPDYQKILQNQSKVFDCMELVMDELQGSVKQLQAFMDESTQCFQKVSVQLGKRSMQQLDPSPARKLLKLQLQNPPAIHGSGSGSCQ
Chain of UniProt Q01844 (Q01844 whole entry, looked up): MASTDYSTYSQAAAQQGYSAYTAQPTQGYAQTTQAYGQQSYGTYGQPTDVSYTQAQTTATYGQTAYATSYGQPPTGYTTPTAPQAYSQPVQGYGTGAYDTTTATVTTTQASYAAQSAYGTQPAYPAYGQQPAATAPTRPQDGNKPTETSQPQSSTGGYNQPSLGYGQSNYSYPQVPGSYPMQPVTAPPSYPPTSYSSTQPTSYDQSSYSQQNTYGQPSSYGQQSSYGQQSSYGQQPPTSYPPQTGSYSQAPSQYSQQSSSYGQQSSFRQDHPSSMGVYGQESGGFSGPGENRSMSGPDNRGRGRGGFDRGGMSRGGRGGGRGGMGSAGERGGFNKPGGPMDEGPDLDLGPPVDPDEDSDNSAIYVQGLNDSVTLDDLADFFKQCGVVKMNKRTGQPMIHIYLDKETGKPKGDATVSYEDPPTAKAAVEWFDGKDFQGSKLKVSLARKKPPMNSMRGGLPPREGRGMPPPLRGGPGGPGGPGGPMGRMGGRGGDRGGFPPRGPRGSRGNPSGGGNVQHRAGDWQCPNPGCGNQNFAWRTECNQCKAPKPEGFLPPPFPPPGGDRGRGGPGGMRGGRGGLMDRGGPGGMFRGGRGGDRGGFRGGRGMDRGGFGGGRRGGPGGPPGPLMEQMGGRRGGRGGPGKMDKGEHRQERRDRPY
Chain of UniProt O75616 (O75616 whole entry, looked up): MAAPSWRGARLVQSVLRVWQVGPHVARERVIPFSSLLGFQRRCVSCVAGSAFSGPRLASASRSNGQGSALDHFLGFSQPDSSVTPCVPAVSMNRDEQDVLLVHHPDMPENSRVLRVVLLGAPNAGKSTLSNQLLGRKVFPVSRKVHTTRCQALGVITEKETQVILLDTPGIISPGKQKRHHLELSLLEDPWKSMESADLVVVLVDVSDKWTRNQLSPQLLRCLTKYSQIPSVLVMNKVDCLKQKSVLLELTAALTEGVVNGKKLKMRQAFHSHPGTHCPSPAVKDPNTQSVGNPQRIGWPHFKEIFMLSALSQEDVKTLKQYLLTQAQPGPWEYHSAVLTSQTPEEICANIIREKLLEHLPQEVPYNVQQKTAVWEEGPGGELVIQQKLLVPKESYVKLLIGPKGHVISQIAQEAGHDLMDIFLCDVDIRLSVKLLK
Chain of UniProt P0C2W1 (P0C2W1 whole entry, looked up): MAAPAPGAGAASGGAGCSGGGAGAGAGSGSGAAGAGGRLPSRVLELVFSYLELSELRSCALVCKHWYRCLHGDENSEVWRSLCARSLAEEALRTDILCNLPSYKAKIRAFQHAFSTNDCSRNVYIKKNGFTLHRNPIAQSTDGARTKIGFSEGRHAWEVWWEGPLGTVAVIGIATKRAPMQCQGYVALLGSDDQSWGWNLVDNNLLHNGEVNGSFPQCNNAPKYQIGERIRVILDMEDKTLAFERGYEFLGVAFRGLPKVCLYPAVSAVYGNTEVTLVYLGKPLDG
Chain of UniProt Q9BQS8 (Q9BQS8 whole entry, looked up): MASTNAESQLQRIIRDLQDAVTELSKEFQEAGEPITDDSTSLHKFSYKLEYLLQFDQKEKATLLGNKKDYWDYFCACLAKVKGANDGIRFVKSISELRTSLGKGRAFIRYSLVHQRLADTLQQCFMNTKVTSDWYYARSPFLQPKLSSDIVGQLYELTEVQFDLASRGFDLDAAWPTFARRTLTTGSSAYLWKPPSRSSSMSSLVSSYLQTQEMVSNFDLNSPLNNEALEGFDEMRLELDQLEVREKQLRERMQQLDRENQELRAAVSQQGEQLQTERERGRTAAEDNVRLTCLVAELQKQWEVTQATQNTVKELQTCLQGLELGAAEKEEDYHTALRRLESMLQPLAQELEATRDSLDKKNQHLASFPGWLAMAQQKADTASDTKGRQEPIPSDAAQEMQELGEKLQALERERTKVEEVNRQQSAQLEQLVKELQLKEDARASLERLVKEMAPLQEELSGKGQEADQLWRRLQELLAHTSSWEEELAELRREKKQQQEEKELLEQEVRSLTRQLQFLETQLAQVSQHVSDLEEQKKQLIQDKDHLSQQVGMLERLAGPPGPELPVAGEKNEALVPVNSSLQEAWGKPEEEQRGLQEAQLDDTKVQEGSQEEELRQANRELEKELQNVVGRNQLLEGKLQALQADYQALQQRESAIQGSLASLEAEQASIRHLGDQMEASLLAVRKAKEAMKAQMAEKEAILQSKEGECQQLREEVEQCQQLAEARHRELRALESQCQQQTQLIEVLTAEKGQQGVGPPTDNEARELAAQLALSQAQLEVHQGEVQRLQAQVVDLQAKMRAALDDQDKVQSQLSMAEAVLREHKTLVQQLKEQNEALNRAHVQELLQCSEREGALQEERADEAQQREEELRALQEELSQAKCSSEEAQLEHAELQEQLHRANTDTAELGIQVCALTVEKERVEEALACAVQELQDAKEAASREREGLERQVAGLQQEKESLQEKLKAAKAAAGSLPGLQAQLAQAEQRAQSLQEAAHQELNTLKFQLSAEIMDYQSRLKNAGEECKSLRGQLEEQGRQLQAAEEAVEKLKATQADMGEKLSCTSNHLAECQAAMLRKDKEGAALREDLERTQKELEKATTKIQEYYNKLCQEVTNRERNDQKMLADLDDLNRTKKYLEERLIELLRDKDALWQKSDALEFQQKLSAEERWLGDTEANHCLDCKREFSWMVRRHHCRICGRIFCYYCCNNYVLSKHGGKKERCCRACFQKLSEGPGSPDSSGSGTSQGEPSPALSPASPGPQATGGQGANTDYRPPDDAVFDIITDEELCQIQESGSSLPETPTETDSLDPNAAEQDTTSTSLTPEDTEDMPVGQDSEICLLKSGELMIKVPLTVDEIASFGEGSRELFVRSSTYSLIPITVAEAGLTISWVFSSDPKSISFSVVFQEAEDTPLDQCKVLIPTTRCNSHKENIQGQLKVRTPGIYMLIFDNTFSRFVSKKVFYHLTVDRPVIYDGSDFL
Chain of UniProt Q13409 (Q13409 whole entry, looked up): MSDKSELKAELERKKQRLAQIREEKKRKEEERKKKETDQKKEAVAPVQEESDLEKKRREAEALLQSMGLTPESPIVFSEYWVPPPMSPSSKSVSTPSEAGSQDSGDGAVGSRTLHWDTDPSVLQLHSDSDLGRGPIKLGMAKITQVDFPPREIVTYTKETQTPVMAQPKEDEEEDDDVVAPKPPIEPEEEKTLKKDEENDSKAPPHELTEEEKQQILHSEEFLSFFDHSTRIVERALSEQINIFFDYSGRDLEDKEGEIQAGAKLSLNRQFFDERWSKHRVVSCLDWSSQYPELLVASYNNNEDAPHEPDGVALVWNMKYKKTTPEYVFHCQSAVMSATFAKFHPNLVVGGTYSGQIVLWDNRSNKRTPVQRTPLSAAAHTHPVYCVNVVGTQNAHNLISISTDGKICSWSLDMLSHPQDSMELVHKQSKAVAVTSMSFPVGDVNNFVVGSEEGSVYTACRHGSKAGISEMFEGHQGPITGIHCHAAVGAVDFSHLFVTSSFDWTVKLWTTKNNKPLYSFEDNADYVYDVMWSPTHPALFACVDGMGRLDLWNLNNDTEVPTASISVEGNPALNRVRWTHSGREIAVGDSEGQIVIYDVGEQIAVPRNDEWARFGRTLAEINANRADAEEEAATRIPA
Chain of UniProt P0DPD7 (P0DPD7 whole entry, looked up): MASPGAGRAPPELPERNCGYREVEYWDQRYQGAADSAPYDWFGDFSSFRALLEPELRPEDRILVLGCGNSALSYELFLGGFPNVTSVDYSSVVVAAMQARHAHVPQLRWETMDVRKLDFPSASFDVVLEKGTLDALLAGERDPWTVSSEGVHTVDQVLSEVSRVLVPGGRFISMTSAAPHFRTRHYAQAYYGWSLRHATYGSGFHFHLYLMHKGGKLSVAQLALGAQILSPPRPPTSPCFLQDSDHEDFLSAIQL

Compound in the first assay: COC(=O)[C@H](CCSC)NC(=O)C1=C(C=C(C=C1)NC[C@H](CS)N)C2=CC=CC=C2
Briefly: log2 fold change, soluble protein after heating vs DMSO (PISA); higher = thermal stabilisation; K562 lysate, 10 uM; active = over 0.2 and 3.5 SD of the protein, either way, in both replicates (recomputed). In outline:
(§1)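 The values are log-two fold changes in thermal stability compared with solvent controls and come from duplicates. They were obtained by TMTpro 16plex LC-MS/MS, with channel sums equalised, on the supernatant after 21,000xg for 90 min. That supernatant came from crude K562 extract at 1 mg/mL protein treated with 10 μM compound for 30 min, heated for 3 min across 48°C-58°C, pooled and brought to 0.5% NP-40 at 4°C.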
Turning to GEMIN4 (UniProt P57678), the log2 fold change is 0.013 (inactive).
As to ERAL1 (UniProt O75616), the log2 fold change is 0.058 (inactive).
Consider EMC7 (UniProt Q9NPA0), for which the log2 fold change was -0.058 (inactive).
Still for that read-out and setting: the result for EED, A0A5F9ZI63 reads 0.063 (inactive).
Still for that read-out and setting: the result for FAM118B (UniProt Q9BPY3) reads -0.048 (inactive).
In the case of GBF1 (UniProt Q92538), the log2 fold change is -0.031 (inactive).
Still for that read-out and setting: the result for FAT2 (UniProt Q9NYQ8) reads 0.104 (inactive); that for FLT4 (UniProt P35916), 0.053 (inactive).
Same read-out and setting: in the case of ERLIN1 (UniProt O75477) it was -0.216 (active); in that of EAPP (UniProt Q56P03), -0.053 (inactive); in that of GIGYF2 (UniProt Q6Y7W6), -0.063 (inactive).
Take FOXK1 (UniProt P85037): the log2 fold change is 0.09 (inactive).
Still for that read-out and setting: in the case of EIF2B4 (UniProt Q9UI10) it was -0.1 (inactive); in that of GAPDH (UniProt P04406), -0.006 (inactive); in that of EEF1AKMT4 (UniProt P0DPD7), 0.012 (inactive).
Still for that read-out and setting: in the case of FYCO1 isoform 4 (UniProt Q9BQS8) it was 0.024 (inactive); in that of ETHE1 (UniProt O95571), 0.037 (inactive).
The same measure, in the same setting: the result for FBXO22 (UniProt Q8NEZ5) reads -0.006 (inactive); that for EP300 (UniProt Q09472), 0.105 (inactive); that for GEMIN2 (UniProt O14893), -0.009 (inactive).
DYNC1I2 isoform 2 (UniProt Q13409): the log2 fold change is 0.056 (inactive).
As for DYNC1I2 isoform 5 (UniProt Q13409), the log2 fold change is -0.012 (inactive).
As to FBXO45 (UniProt P0C2W1), the log2 fold change is -0.035 (inactive).
For the target EPB41, A0A2R8Y783, the log2 fold change was 0.118 (inactive).
Same read-out and setting: in the case of FYN (UniProt P06241) it was -0.121 (inactive).
For GAA (UniProt P10253), the log2 fold change was -0.15 (inactive).
The same measure, in the same setting: in the case of FXR2 (UniProt P51116) it was 0.064 (inactive); in that of FPGT (UniProt O14772), 0.058 (inactive); in that of FHOD1 (UniProt Q9Y613), 0.028 (inactive).
Turning to EFCAB14 (UniProt O75071), the log2 fold change is -0.086 (inactive).
In the case of DSN1 (UniProt Q9H410), the log2 fold change is 0.107 (inactive).
With FAM83D (UniProt Q9H4H8), the log2 fold change was 0.017 (inactive).
Consider EWSR1 isoform 5 (UniProt Q01844), for which the log2 fold change was -0.036 (inactive).
On to FAM83A (UniProt Q86UY5), for which the log2 fold change was 0.07 (inactive).
GABPB1 isoform 3 (UniProt Q06547): the log2 fold change is 0.099 (inactive).
As to DUS2 (UniProt Q9NX74), the log2 fold change was 0.352 (active).
As to EIF2AK2 (UniProt P19525), the log2 fold change was 0.153 (inactive).

Compound in a further assay: COc1cc(Nc2ncc3c(n2)-c2ccc(Cl)cc2C(c2c(F)cccc2OC)=NC3)ccc1C(=O)O [alisertib]
Described as above. In outline: as §1
For the target GEMIN4 (UniProt P57678), the log2 fold change was -0.006 (inactive).
As for ERAL1 (UniProt O75616), the log2 fold change was -0.008 (inactive).
The same measure, in the same setting: the result for EMC7 (UniProt Q9NPA0) reads 0.001 (inactive).
Still for that read-out and setting: the result for EED, A0A5F9ZI63 reads -0.01 (inactive); that for FAM118B (UniProt Q9BPY3), -0.011 (inactive).
Take GBF1 (UniProt Q92538): the log2 fold change is 0.002 (inactive).
Still for that read-out and setting: in the case of FAT2 (UniProt Q9NYQ8) it was -0.023 (inactive); in that of ERLIN1 (UniProt O75477), -0.007 (inactive).
As to EAPP (UniProt Q56P03), the log2 fold change was -0.042 (inactive).
For GIGYF2 (UniProt Q6Y7W6), the log2 fold change was 0.028 (inactive).
On the same count and under the same terms, in the case of FOXK1 (UniProt P85037) it was 0.016 (inactive); in that of EIF2B4 (UniProt Q9UI10), -0.039 (inactive); in that of GAPDH (UniProt P04406), -0.039 (inactive).
EEF1AKMT4 (UniProt P0DPD7): the log2 fold change is 0.037 (inactive).
FYCO1 isoform 4 (UniProt Q9BQS8): the log2 fold change is 0.018 (inactive).
On to ETHE1 (UniProt O95571), for which the log2 fold change was 0.094 (inactive).
Still for that read-out and setting: the result for FBXO22 (UniProt Q8NEZ5) reads 0.034 (inactive); that for EP300 (UniProt Q09472), -0.121 (inactive); that for GEMIN2 (UniProt O14893), -0.017 (inactive).
With DYNC1I2 isoform 5 (UniProt Q13409), the log2 fold change was -0.011 (inactive).
As to FBXO45 (UniProt P0C2W1), the log2 fold change is 0.003 (inactive).
On to GAA (UniProt P10253), for which the log2 fold change was -0.117 (inactive).
The same measure, in the same setting: the result for FXR2 (UniProt P51116) reads 0.017 (inactive); that for FPGT (UniProt O14772), 0.002 (inactive); that for FHOD1 (UniProt Q9Y613), 0.011 (inactive).
Still for that read-out and setting: in the case of EFCAB14 (UniProt O75071) it was 0.063 (inactive).
Take DSN1 (UniProt Q9H410): the log2 fold change was -0.005 (inactive).
Still for that read-out and setting: the result for FAM83D (UniProt Q9H4H8) reads 0.015 (inactive).
On the same count and under the same terms, in the case of EWSR1 isoform 5 (UniProt Q01844) it was 0.049 (inactive); in that of FAM83A (UniProt Q86UY5), 0.02 (inactive); in that of DUS2 (UniProt Q9NX74), -0.007 (inactive).
Consider EIF2AK2 (UniProt P19525), for which the log2 fold change was 0.003 (inactive).

Compound in a further assay: COc1cc2nc(-c3cc(F)ccc3O)nc(N[C@@H]3CNC[C@H]3C(C)(C)O)c2cc1OC
The description is as above. In outline: as §1
GEMIN4 (UniProt P57678): the log2 fold change was -0.005 (inactive).
Regarding ERAL1 (UniProt O75616), the log2 fold change was 0.016 (inactive).
EMC7 (UniProt Q9NPA0): the log2 fold change was 0.017 (inactive).
As to EED, A0A5F9ZI63, the log2 fold change is 0.013 (inactive).
As to FAM118B (UniProt Q9BPY3), the log2 fold change is -0.043 (inactive).
GBF1 (UniProt Q92538): the log2 fold change was -0.008 (inactive).
FAT2 (UniProt Q9NYQ8): the log2 fold change is 0.043 (inactive).
For the target FLT4 (UniProt P35916), the log2 fold change was 0.031 (inactive).
With ERLIN1 (UniProt O75477), the log2 fold change is -0.028 (inactive).
Still for that read-out and setting: the result for EAPP (UniProt Q56P03) reads 0.017 (inactive).
In the case of GIGYF2 (UniProt Q6Y7W6), the log2 fold change is 0.013 (inactive).
The same measure, in the same setting: the result for FOXK1 (UniProt P85037) reads 0.014 (inactive).
As to EIF2B4 (UniProt Q9UI10), the log2 fold change is -0.008 (inactive).
As for GAPDH (UniProt P04406), the log2 fold change is -0.001 (inactive).
Same read-out and setting: in the case of EEF1AKMT4 (UniProt P0DPD7) it was 0.068 (inactive).
FYCO1 isoform 4 (UniProt Q9BQS8): the log2 fold change is 0.018 (inactive).
Regarding ETHE1 (UniProt O95571), the log2 fold change is 0.022 (inactive).
For the target FBXO22 (UniProt Q8NEZ5), the log2 fold change is 0.013 (inactive).
For EP300 (UniProt Q09472), the log2 fold change was -0.056 (inactive).
For the target GEMIN2 (UniProt O14893), the log2 fold change was 0.009 (inactive).
For DYNC1I2 isoform 2 (UniProt Q13409), the log2 fold change was 0.096 (inactive).
Take DYNC1I2 isoform 5 (UniProt Q13409): the log2 fold change is 0.004 (inactive).
Still for that read-out and setting: in the case of FBXO45 (UniProt P0C2W1) it was 0.02 (inactive); in that of EPB41, A0A2R8Y783, 0.029 (inactive); in that of FYN (UniProt P06241), 0.005 (inactive).
As for GAA (UniProt P10253), the log2 fold change was 0.089 (inactive).
Consider FXR2 (UniProt P51116), for which the log2 fold change was 0.013 (inactive).
Still for that read-out and setting: in the case of FPGT (UniProt O14772) it was 0.002 (inactive); in that of FHOD1 (UniProt Q9Y613), 0.002 (inactive); in that of EFCAB14 (UniProt O75071), 0.012 (inactive).
Take DSN1 (UniProt Q9H410): the log2 fold change is 0.004 (inactive).
Still for that read-out and setting: the result for FAM83D (UniProt Q9H4H8) reads 0.062 (inactive).
For EWSR1 isoform 5 (UniProt Q01844), the log2 fold change is -0.005 (inactive).
Same read-out and setting: in the case of FAM83A (UniProt Q86UY5) it was -0.013 (inactive).
For GABPB1 isoform 3 (UniProt Q06547), the log2 fold change is 0.016 (inactive).
For the target DUS2 (UniProt Q9NX74), the log2 fold change was 0.013 (inactive).
As for EIF2AK2 (UniProt P19525), the log2 fold change is 0.029 (inactive).
